Assay outcomes deposited in PubChem BioAssay by several laboratories.
NOD2 RIPK2 PPI: NOD2-RIPK2 binding disruptors in cells, primary screen, fluorescence, CHO cells, BLA complementation. Receptor-interacting serine/threonine-protein kinase 2 (Homo sapiens), O43353. CCF4 ratio. inhibition, % at 4.98 µM. 360,000 compounds, 0.38% hits. AID 624267, 2012; in the data active = inhibition above about 21%
Mcl1 Bid PPI: Mcl-1/Bid binding inhibitors, primary screen, biochemical, TR-FRET, 1536-well. Induced myeloid leukemia cell differentiation protein Mcl-1 (Homo sapiens), Q07820. 220,000 compounds, 0.97% hits. inhibition, % at 21.7 µM. AID 1021, 2008. TR-FRET Mcl-1/Bid-Dy647 peptide binding;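 active = compounds that cut the binding signal by more than half at the single screening dose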;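 also: His-tagged Mcl-1 with europium anti-His antibody binding Bid BH3 peptide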
Mcl1-Noxa inh: Mcl-1/Noxa binding inhibitors, primary screen, biochemical, TR-FRET, 1536-well. Induced myeloid leukemia cell differentiation protein Mcl-1 (Homo sapiens), Q07820. TR-FRET Mcl-1/Noxa peptide binding, 2 h. inhibition, % at 21.7 µM. 220,000 compounds, 1.5% hits. AID 1022, 2008;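 active = compounds that cut the protein-peptide binding signal by more than 50% relative to plate controls in a single-dose test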;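 also: His-tagged Mcl-1 with rhodamine Noxa BH3 peptide and terbium anti-His antibody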
TLR9-MyD88 inh: inhibitors of TLR9-MyD88 association in cells, primary screen, cell-based, CHO, BLA complementation, fluorescence; Toll-like receptor 9 (Homo sapiens) + Myeloid differentiation primary response protein …; CCF4 FRET ratio; inhibition, % at 4.98 µM; 340,000 compounds, 0.21% hits;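 active = inhibition above the mean over all tested compounds plus 3 SD, cut at about 21% in these data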
TLR4 MyD88 comp: inhibitors of TLR4-MyD88 association in cells, primary screen, cell-based, HeLa CL3-4, BLA complementation, FRET ratio; Toll-like receptor 4 (Homo sapiens) + Myeloid differentiation primary response protein …; AID 861, 2007; 200,000 compounds, 0.18% hits; inhibition, % at 8.4 µM; HeLa CL3-4 TLR4/MyD88 BLA complementation; in the data active = inhibition above about 25%
Bim-Mcl-1: inhibitors of Bim peptide binding to Mcl-1, primary screen, biochemical, bead-based flow cytometry, multiplex; Bim peptide-Mcl-1 binding; inhibition, % at 10 µM; 190,000 compounds, 0.1% hits; AID 1009, 2008; in the data active = inhibition above about 40%
Of the large screens only hits and unclear results are named; the others gave an inactive call. Sampled rows, rich in hits. Any-hit rate of the full collection: about 1.8%.

c1ccc2c(c1)nnn2-c1ncnc2sc3c(c12)CCCC3	Mcl1 Bid PPI 80
COc1ccc(Cn2c(CCC(=O)NCc3ccco3)nc3cccnc32)cc1	Mcl1-Noxa inh 65
COc1ccc(C(=O)C2C(c3ccc(-c4ccccc4[N+](=O)[O-])o3)NC(=O)NC2(O)C(F)(F)F)cc1 (stereo not drawn)	Mcl1-Noxa inh 57
NCCCC[C@@H]1NC(=O)c2cc([N+](=O)[O-])cc(I)c2SC[C@@H](C(N)=O)NC(=O)[C@H](Cc2ccc(O)cc2)NC1=O	Mcl1-Noxa inh 54
Cc1c(C(=O)NCc2ccc3c(c2)OCO3)cccc1[N+](=O)[O-]	none
COC(=O)C[C@@H]1CC[C@@H](NS(=O)(=O)c2ccc(OC)cc2)[C@@H](CO)O1	none (no result: Mcl1 Bid PPI, Mcl1-Noxa inh, TLR9-MyD88 inh, TLR4 MyD88 comp, Bim-Mcl-1)
O=C1CC(Nc2ccc(N3CCOCC3)cc2)C(=O)N1c1cccc(C(F)(F)F)c1 (stereo not drawn)	Mcl1 Bid PPI 53
O=C(O)c1cccc(N/N=C/c2ccc(F)c(F)c2)c1	none
CC(C)c1ccc(/C=C/c2ccc(=O)n(C)n2)cc1	none
Cc1ccc(C2NC(=O)NC(O)(C(F)(F)F)C2C(=O)c2ccccc2)o1 (stereo not drawn)	none
CCCCc1nc(SCC(=O)N2CCOCC2)c2c(=O)n(C)c(=O)n(C)c2n1	none (no result: Mcl1 Bid PPI, Mcl1-Noxa inh, TLR4 MyD88 comp, Bim-Mcl-1)
CC(=O)c1sc(-c2ccc(Cl)cc2)cc1N	Mcl1 Bid PPI 56 (no result: TLR4 MyD88 comp, Bim-Mcl-1)
COc1c(Cl)cnn(-c2ccc(C)cc2)c1=O	none
COc1cc(/C=N/Nc2ccccc2[N+](=O)[O-])cc(OC)c1O	Mcl1-Noxa inh 58
O=C1NC(c2ccc(-c3ccccc3[N+](=O)[O-])o2)C(C(=O)c2ccc(F)cc2)C(O)(C(F)(F)F)N1 (stereo not drawn)	Mcl1-Noxa inh 55
COc1cc(CC(=O)NC2CCCc3ccccc32)cc(OC)c1OC (stereo not drawn)	NOD2 RIPK2 PPI 92 (no result: Mcl1 Bid PPI, Mcl1-Noxa inh, TLR4 MyD88 comp, Bim-Mcl-1)
CCCCNC(=O)c1sc(=S)n2c1[nH]c(=O)c1ccccc12	none
O=[N+]([O-])c1cccc(-c2nc(-c3cccs3)c(-c3cccs3)[nH]2)c1	none
O=C(Nc1ccncc1)c1ccc2ncsc2c1	none (no result: Mcl1 Bid PPI, Mcl1-Noxa inh, TLR4 MyD88 comp, Bim-Mcl-1)
Cn1c(=O)c2cc(NC(=O)CCc3ccc4c(c3)OCO4)ccc2n1Cc1ccc(F)cc1	none (no result: Mcl1 Bid PPI, Mcl1-Noxa inh, TLR9-MyD88 inh, TLR4 MyD88 comp, Bim-Mcl-1)
CN(C)S(=O)(=O)c1ccc(Cl)c(NC(=O)CSc2nnnn2-c2ccc(O)cc2)c1	Mcl1 Bid PPI 56
Cc1cc(-c2cccs2)c2c(N)c(C(=O)c3ccc4c(c3)OCO4)sc2n1	none
COC(=O)C(Cc1csc2ccc(Cl)cc12)NC(=O)c1ccc(Cl)cc1 (stereo not drawn)	Mcl1 Bid PPI 82 (no result: TLR4 MyD88 comp, Bim-Mcl-1)
N=c1cc(C2(O)CCCCC2)n2c(nc3ccccc32)s1	Mcl1 Bid PPI 98
Cc1cc(/C=N/NC(=O)c2cccs2)c(C)n1-c1ccccc1	Mcl1 Bid PPI 87
Nc1c(S(=O)(=O)c2cccc(Cl)c2)c2nc3ccccc3nc2n1/N=C/c1ccc(O)c(O)c1	Mcl1-Noxa inh 64 (no result: NOD2 RIPK2 PPI, TLR9-MyD88 inh)
CC(C)Cc1ccc(C(=O)NCCOc2ccccc2)o1	none (no result: Mcl1 Bid PPI, Mcl1-Noxa inh, TLR4 MyD88 comp, Bim-Mcl-1)
O=C(Nc1ccc(S(=O)(=O)Nc2ncccn2)cc1)c1ccc2ncsc2c1	Mcl1 Bid PPI 90, Mcl1-Noxa inh 60 (no result: TLR4 MyD88 comp, Bim-Mcl-1)
COc1cccc(CN(C(=O)/C=C/c2ccc(Cl)cc2)C2CCS(=O)(=O)C2)c1 (stereo not drawn)	Mcl1 Bid PPI 84
CN(C)S(=O)(=O)c1cccc(NC(=O)c2cc3c(=O)n4ccccc4nc3s2)c1	Mcl1 Bid PPI 69
COc1cc(C2CC(=O)C3=C(C2)Nc2ncnn2C3c2cccs2)cc(OC)c1OC (stereo not drawn)	none (no result: TLR9-MyD88 inh, TLR4 MyD88 comp, Bim-Mcl-1)
CCOc1cc(C2CC(=O)N3CN(C4CCCCC4)CSC3=C2C#N)ccc1O (stereo not drawn)	Mcl1-Noxa inh 57
COc1cccc2cc(C(=O)C3=C(O)C(=O)N(c4cc(C)on4)C3c3cccs3)oc12 (stereo not drawn)	none (no result: Mcl1 Bid PPI, Mcl1-Noxa inh, TLR4 MyD88 comp, Bim-Mcl-1)
